# Measurements from PubChem BioAssay (Tox21).
# Results filed as inconclusive are left out. Where a call stands in place of a potency, no number is given. Activity calls are given as the source filed them. Calls come from the whole dose curve; as a rule, active = well fitted activation curve with a large enough effect in the signal ratio in the repeat runs (not every such curve was filed as active); inconclusive = weak or mixed curves; inactive = flat fitted curve, though single readings scatter; the % refers to the signal ratio.
# Assay: qHTS assay to identify small molecule agonists of the hypoxia (HIF-1) signaling pathway (AID 1224846)
# Details: HRE-bla ME-180 cells, beta-lactamase ratio, 17 h; series mostly up to 76.8 µM
# Source text: U.S. Tox21 Program National Center for Advancing Translational Sciences [NCATS] NIH Chemical Genomics Center [NCGC] U.S. Environmental Protection Agency [EPA] National Institutes of Environmental Health Sciences [NIEHS] National Toxicology Program [NTP] U.S. Food and Drug Administration [FDA] Tox21 Assay Overview: Hypoxia-inducible factor-1 (HIF-1) is the major hypoxia-regulated transcription factor that controls cellular responses to low oxygen concentration. HIF-1 is composed of two subunits: hypoxia responsive HIF-1-alpha and constitutively expressed HIF-1-beta, which is also known as aryl hydrocarbon receptor nuclear translocator. During hypoxic conditions, HIF-1-alpha heterodimerizes with HIF-1-beta and translocates into the nucleus where the HIF-1 complex binds to the hypoxia-response element (HRE) and activates expression of target genes such as VEGF (vascular endothelial growth factor). The HIF-1 pathway is essential to normal growth and development, and is involved in the pathophysiology of cancer, inflammation, and ischemia. Using a beta-lactamase reporter-gene under control of the hypoxia response element, a cell-based assay [CellSensor(TM) HRE-bla ME-180 from Life Technologies, Carlsbad, CA] was used to measure hypoxia-induced signaling. Tox21 10K library compounds were measured for their ability to induce the reporter gene activity.
# Tox21 Assay Protocol Summary: HRE-bla ME-180 cells were dispensed at 2,000 cells per well in 6 uL of assay medium containing 0.5% dialyzed FBS into black wall/clear-bottom 1536-well plates using a Multidrop Combi (Thermo Scientific, Waltham, MA) dispenser. After the assay plates were incubated at 37C and 5% CO2 for 5 hrs, 23 nL of compounds dissolved in DMSO, positive controls or DMSO only was transferred to each well of the assay plate using a Pintool station (Kalypsys, San Diego, CA). The assay plates were incubated at 37C and 5% CO2 for 17 hrs. One uL of LiveBLAzerTM B/G FRET substrate (CCF4-AM) (Life Technologies) was added to each well using a Flying Reagent Dispenser (Aurora Discovery, San Diego, CA).
Compound,Potency,activation
Cc1c[nH]c(=O)[nH]c1=O,inactive,
[Cl][Sc]([Cl])[Cl],inactive,
CC1=CC[C@@H](C(C)(C)O)CC1,inactive,
c1ccc(-c2nc3ccccc3[nH]2)cc1,inactive,
Brc1cc(Br)cc(Br)c1,inactive,
CC(c1cc(C(C)(C)C)cc(C(C)(C)C)c1O)c1cc(C(C)(C)C)cc(C(C)(C)C)c1O,inactive,
Cc1cc(C)c(O)c(C(C)(C)C)c1,inactive,
CC/C=C\C/C=C\C/C=C\CCCCCCCC(=O)OC,inactive,
Cc1cccc2c1ccc1ccccc12,inactive,
CCOc1nc(F)cc2nc(S(=O)(=O)Nc3c(Cl)cccc3C(=O)OC)nn12,inactive,
Cc1ccc(C2OC[C@@H]3OC(c4ccc(C)cc4)O[C@H]([C@H](O)CO)[C@@H]3O2)cc1 (stereo not given in full),inactive,
Cc1cccc(C)c1C,inactive,
O=C1c2ccccc2C(=O)c2c(Cl)cccc21,inactive,
Nc1ccc(Cl)c([N+](=O)[O-])c1,inactive,
CC1(C)[C@H](C(=O)OCc2cccc(Oc3ccccc3)c2)[C@@H]1C=C(Cl)Cl,inactive,
CC(C)C(=O)C(C)C,inactive,
C=Cc1ccncc1,inactive,
C/C=C/C(=O)C1=C(C)C=CCC1(C)C,inactive,
CCOC(=O)[C@H](O)[C@@H](O)C(=O)OCC,inactive,
c1ccc2cc3c4ccccc4c4ccccc4c3cc2c1,inactive,

Compound,Potency,activation
C1CCSC1,inactive,
C=C(C)C1CCC(C)CC1O (stereo not given),inactive,
CCC(O)CO (stereo not given),inactive,
CN[C@H]1CC[C@@H](c2ccc(Cl)c(Cl)c2)c2ccc(S(N)(=O)=O)cc21,inactive,
CCc1c(C)cc(N)c(CC)c1N,inactive,
Cc1ccc2sc3cccc(C)c3c2c1,inactive,
C1=CCCC1,inactive,
CCCCCCCCCCCC(=O)Cl,inactive,
NC(=O)C1CO1 (stereo not given),inactive,
CCN(CC)c1ccc2c(c1)Oc1cc(N(CC)CC)ccc1C21OC(=O)c2ccccc21,inactive,
CCN(CC)c1ccc(C=O)cc1,inactive,
C/C(=N\[Si](C)(C)C)O[Si](C)(C)C,inactive,
O=[N+]([O-])c1ccc(CO)cc1,inactive,
CCOC(=O)OC(=O)OCC,inactive,
CSc1nnc(C(C)(C)C)c(=O)[nH]1,inactive,
Nc1cc([N+](=O)[O-])ccc1Cl,inactive,
O=C1OCc2ccccc21,inactive,
C=CC(=O)OCCOC1C2CCC1C1CC=CC12 (stereo not given),,0.329% [at 15.8 µM] (inactive)
CCCCNc1ccc(NCCCC)c2c1C(=O)c1ccccc1C2=O,,0.413% [at 15.8 µM] (inactive)
CC(C)(C)c1cc(CCC(=O)OCCSCCOC(=O)CCc2cc(C(C)(C)C)c(O)c(C(C)(C)C)c2)cc(C(C)(C)C)c1O,inactive,
